# PubChem BioAssay (EPA / NIEHS)
# Values joined by “and” are separate entries in the source; they are usually repeats but may differ in a detail not shown here. Equal values may be shown once. Records with an inconclusive call do not appear. Where a structure was tested more than once in an assay, its records may differ in their call. Active and inactive are the calls of the source. How the source made its calls, unless noted: active means hit-call score of the fitted dose curve at least 0.9, where 1 is the maximum; inconclusive means response in the unintended direction; inactive means score below 0.9.
# Key:
# [1] = target: Cellular tumor antigen p53 (Homo sapiens) (UniProt P04637); assay: TOX21_p53_BLA_p4_ratio: Tox21 HCT-116 p53 Agonism Beta-lactamase Assay, Ratio, Phase 4 (AID 2283601)
# Chain of Cellular tumor antigen p53 (Homo sapiens) (P04637 whole entry, looked up): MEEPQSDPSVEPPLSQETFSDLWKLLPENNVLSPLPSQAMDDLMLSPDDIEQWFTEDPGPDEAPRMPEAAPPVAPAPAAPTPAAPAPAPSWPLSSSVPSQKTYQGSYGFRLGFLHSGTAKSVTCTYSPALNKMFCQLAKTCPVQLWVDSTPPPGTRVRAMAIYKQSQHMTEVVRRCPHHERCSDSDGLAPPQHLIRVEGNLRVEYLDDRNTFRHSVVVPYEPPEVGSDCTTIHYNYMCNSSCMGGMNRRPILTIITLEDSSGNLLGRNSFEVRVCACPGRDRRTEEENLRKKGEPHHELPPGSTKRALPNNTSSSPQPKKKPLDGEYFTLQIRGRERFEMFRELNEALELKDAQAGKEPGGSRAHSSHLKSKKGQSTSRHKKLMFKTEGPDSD
# In short: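 HCT-116 p53 beta-lactamase reporter cells (4000/well) preincubated 5 h, then compound (217-fold dilution of DMSO stock) for 16 h at 37C. CCF4-AM substrate added 2 h at room temperature; 460/530 nm emission ratio fitted upward versus DMSO.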
# [2] = TOX21_p53_BLA_p4_viability: Viability Assessment in the Tox21 HCT-116 p53 Agonism Beta-lactamase Assay, Phase 4 (AID 2283597);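 further: hits lower the luminescence signal meaning cytotoxicity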
# In short: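 Cytotoxicity as reduced cellular ATP (CellTiter-Glo luminescence, 30 min room temperature), measured in the same wells following the CCF4 FRET p53 reading. Human HCT-116 cells received compounds in DMSO (217-fold dilution) for 16 h.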
# [3] = target: Cellular tumor antigen p53 (Homo sapiens) (UniProt P04637); assay: TOX21_p53_BLA_p5_ratio: Tox21 HCT-116 p53 Agonism Beta-lactamase Assay, Ratio, Phase 5 (AID 2283599)
# In short: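 HCT-116 p53-bla cells (4000/well) plated 5 h, dosed with compound (217-fold DMSO dilution) for 16 h at 37 C; CCF4-AM substrate 2 h at room temperature. Activity is the 460/530 nm emission ratio (405 nm excitation), fitted in gain-of-signal direction versus DMSO.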
# [4] = TOX21_p53_BLA_p5_viability: Viability Assessment in the Tox21 HCT-116 p53 Agonism Beta-lactamase Assay, Phase 5 (AID 2283600)
# In short: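 Viability came from CellTiter-Glo ATP luminescence, read after 30 min at room temperature. Before this, HCT-116 p53-bla cells (4000/well) had 16 hours of compound exposure at 37C, with DMSO stocks diluted 217-fold on transfer.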
# [5] = ACEA_ER_AUC_viability: ACEA Biosciences xCELLigence Real-Time Cell Analysis on Estrogen Receptor Agonism for Viability (AID 2283782);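 further: hit means loss of impedance signal meaning reduced cell growth or viability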
# In short: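 Read-out: real-time electrical impedance (RT-CES) area under curve, loss of signal taken as reduced viability, normalized to DMSO baseline. T-47D cells, charcoal-stripped serum medium, compounds up to 100 uM final, continuous exposure, 80 h.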
# [6] = target: Thyroid hormone receptor alpha (Rattus norvegicus) + Thyroid hormone receptor beta (Rattus norvegicus) (UniProt P18113+P63059); assay: TOX21_TR_LUC_GH3_Agonist_Followup: Tox21 GH3 Thyroid Hormone Receptor Agonism Luciferase Follow-Up Assay (AID 2283939)
# Chain of Thyroid hormone receptor alpha (Rattus norvegicus) + Thyroid hormone receptor beta (Rattus norvegicus) (P63059 whole entry, looked up): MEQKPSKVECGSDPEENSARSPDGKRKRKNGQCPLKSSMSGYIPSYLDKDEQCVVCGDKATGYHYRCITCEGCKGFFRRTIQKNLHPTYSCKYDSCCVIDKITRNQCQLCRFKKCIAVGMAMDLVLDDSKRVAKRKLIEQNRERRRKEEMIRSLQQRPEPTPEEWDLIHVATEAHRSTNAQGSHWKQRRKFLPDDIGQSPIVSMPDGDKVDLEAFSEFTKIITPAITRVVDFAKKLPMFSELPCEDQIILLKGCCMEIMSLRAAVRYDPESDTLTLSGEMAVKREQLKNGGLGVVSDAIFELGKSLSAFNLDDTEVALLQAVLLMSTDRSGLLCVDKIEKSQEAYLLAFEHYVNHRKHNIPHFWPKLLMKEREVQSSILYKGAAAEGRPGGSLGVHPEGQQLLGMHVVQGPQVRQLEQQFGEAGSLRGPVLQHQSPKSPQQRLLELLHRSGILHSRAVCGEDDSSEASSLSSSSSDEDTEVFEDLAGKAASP
# Chain of Thyroid hormone receptor alpha (Rattus norvegicus) + Thyroid hormone receptor beta (Rattus norvegicus) (P18113 whole entry, looked up): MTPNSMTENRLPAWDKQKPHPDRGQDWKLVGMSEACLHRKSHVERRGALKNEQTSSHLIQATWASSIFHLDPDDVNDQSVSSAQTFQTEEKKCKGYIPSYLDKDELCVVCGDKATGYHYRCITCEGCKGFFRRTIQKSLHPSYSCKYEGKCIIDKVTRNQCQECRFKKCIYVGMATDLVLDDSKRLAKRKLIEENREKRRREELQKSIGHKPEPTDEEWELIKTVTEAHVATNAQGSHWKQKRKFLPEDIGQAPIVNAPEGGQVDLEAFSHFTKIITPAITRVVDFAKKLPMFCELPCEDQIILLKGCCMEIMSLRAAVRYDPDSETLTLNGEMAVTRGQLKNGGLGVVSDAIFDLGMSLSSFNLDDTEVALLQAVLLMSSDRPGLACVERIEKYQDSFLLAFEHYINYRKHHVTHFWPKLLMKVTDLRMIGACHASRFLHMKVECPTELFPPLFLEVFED
# In short: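 Agonist-mode confirmatory run: 15 concentrations (5 nM to 92 uM final) on GH3 rat pituitary cells, 24 h at 37C/5% CO2, T3 as positive control. Luminescence read with ONE-Glo after 30 min.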
# THRA (gene 7067) = THRA (gene 7067) (UniProt P10827); assay: TOX21_TRA_COA_Agonist_Followup_ratio: Tox21 Thyroid Hormone Receptor alpha Agonism through Coactivator Recruitment Follow-Up Assay, Ratio (AID 2283948; active means hit-call score of the fitted dose curve at least 0.9, where 1 is the maximum; inactive means score below 0.9)
# Chain of THRA (gene 7067) (P10827 whole entry, looked up, the tested form may be a part): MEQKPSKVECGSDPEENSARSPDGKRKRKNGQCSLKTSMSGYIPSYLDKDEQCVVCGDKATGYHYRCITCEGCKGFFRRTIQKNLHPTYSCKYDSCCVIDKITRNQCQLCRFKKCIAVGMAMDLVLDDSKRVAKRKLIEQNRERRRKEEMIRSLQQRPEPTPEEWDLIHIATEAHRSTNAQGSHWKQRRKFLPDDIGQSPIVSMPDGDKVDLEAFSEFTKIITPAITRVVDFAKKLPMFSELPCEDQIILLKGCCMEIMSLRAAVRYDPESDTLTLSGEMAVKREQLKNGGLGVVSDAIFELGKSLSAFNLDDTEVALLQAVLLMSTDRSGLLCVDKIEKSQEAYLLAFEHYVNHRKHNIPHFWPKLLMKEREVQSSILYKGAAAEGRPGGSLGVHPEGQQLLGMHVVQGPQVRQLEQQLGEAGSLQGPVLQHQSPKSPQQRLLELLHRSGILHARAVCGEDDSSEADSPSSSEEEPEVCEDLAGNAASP
# In short: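 Cell-free TR-FRET coactivator recruitment: GST-tagged TRα LBD (2.5 nM) with 0.10% BSA was incubated with compound, then fluorescein-SRC-2 peptide (200 nM) and Tb-anti-GST antibody (2 nM) added. 520:495 nm ratio normalized to DMSO (0%) and T3 (100%).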
# THRB (gene 7068) [7] = target: THRB (gene 7068) (UniProt P10828); assay: TOX21_TRB_BLA_Agonist_Followup_ratio: Tox21 Thyroid Hormone Receptor beta Agonism Beta-lactamase (BLA) Follow-Up Assay, Ratio (AID 2283954)
# Chain of THRB (gene 7068) (P10828 whole entry, looked up, the tested form may be a part): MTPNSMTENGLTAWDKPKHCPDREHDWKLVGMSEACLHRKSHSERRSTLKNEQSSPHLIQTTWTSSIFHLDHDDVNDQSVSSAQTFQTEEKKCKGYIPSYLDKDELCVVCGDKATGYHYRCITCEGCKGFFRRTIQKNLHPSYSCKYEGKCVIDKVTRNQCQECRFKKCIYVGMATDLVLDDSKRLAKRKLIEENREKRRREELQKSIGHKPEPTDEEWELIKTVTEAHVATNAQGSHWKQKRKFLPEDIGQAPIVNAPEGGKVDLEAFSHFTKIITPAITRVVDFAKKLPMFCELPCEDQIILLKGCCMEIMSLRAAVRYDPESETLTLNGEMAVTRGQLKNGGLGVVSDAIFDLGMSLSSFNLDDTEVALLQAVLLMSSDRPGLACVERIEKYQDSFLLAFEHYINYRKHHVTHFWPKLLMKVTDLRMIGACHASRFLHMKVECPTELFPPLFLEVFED
# In short: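 Agonist mode: compounds (11-point, triplicate) incubated 18 h with HEK293T cells carrying GAL4-DBD/human TRβ-LBD and UAS-β-lactamase. Blue/green (460/530 nm) FRET ratio read after 2 h CCF4-AM loading; CellTiter-Glo viability run in the same plates.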
# [8] = TOX21_TRB_BLA_Agonist_Followup_viability: Viability Assessment in the Tox21 Thyroid Hormone Receptor beta Agonism Beta-lactamase (BLA) Follow-Up Assay (AID 2283956)
# In short: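 Viability was read as CellTiter-Glo luminescence in the same wells as the TRb-bla agonist read-out. HEK293T GAL4-TRb LBD cells were treated for 18 h (37C, 5% CO2) at 11 concentrations in triplicate. Fits were bidirectional versus DMSO baseline.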
# THRB (gene 7068) [9] = target: THRB (gene 7068) (UniProt P10828); assay: TOX21_TRB_COA_Agonist_Followup_ratio: Tox21 Thyroid Hormone Receptor beta Agonism through Coactivator Recruitment Follow-Up Assay, Ratio (AID 2283963; active means hit-call score of the fitted dose curve at least 0.9, where 1 is the maximum; inactive means score below 0.9)
# In short: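 Cell-free TR-FRET coactivator recruitment: GST-tagged TRβ LBD (5.0 nM) with 0.10% BSA incubated with compound, then fluorescein-SRC-2 peptide (200 nM) and Tb-anti-GST antibody (2 nM) added. 520:495 nm ratio normalized to DMSO (0%) and T3 (100%).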
# [10] = target: Retinoic acid receptor RXR-alpha (Homo sapiens) (UniProt P19793); assay: TOX21_TR_RXR_BLA_Agonist_Followup_ratio: Tox21 Thyroid Hormone Receptor beta Retinoid X Receptor alpha (RXRa) Agonism Beta-lactamase (BLA) Follow-Up Assay, Ratio (AID 2283968)
# Chain of Retinoic acid receptor RXR-alpha (Homo sapiens) (P19793 whole entry, looked up): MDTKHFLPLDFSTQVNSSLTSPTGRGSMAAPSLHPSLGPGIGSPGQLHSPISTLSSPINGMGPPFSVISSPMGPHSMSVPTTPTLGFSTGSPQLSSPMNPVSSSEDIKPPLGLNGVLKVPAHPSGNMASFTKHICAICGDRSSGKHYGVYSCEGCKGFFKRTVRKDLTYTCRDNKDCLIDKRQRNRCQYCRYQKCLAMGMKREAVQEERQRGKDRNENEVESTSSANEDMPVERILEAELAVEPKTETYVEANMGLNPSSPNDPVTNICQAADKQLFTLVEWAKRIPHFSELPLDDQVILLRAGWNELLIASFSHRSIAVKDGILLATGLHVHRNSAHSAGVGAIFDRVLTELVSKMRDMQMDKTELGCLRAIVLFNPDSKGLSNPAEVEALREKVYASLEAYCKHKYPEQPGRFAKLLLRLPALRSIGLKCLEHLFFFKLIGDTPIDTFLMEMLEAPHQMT
# In short: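 Agonism is scored as an increase in the 460:530 nm beta-lactamase substrate ratio over DMSO in RXRa-UAS-bla HEK293T cells exposed for 16 h to 11 compound concentrations.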
# [11] = TOX21_TR_RXR_BLA_Agonist_Followup_viability: Viability Assessment in the Tox21 Thyroid Hormone Receptor beta Retinoid X Receptor alpha (RXRa) Agonism Beta-lactamase (BLA) Follow-Up Assay (AID 2283970)
# In short: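 Luminescent ATP read (CellTiter-Glo) after 16h exposure of RXRa-UAS-bla HEK293T cells at 37C/5% CO2. Activity normalized to DMSO; signal loss scored as reduced viability.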
# [12] = TOX21_TRB_BLA_Antagonist_Followup_viability: Viability Assessment in the Tox21 Thyroid Hormone Receptor beta Antagonism Beta-lactamase (BLA) Follow-Up Assay (AID 2283961)
# In short: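 ATP-based CellTiter-Glo luminescence (30 min, room temperature) run in the same wells as the TRβ-bla readout. Cells: GeneBLAzer HEK293T expressing GAL4-TRβ LBD, exposed 18 h at 37C to compounds at 11 concentrations in triplicate, stripped-serum medium.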
compound,measurement,setting,value
C[C@]12CC[C@H]3[C@@H](CCC4=CC(=O)CC[C@@]43C)[C@@H]1CC[C@@H]2O,outcome,[1],inactive
CC(C)NC(C)Cc1ccc(I)cc1 (stereo unspecified),outcome,[2],inactive
same,outcome,[3],inactive
same,outcome,[4],inactive
same,outcome,[1],inactive
CCCCCBr,outcome,[2],inactive
same,outcome,[3],inactive
NC(=O)c1cc([N+](=O)[O-])cc([N+](=O)[O-])c1,outcome,[4],inactive
CCN(Cc1ccc(Cl)nc1)/C(=C/[N+](=O)[O-])NC,outcome,[1],inactive
N#CCCl,outcome,[2],inactive
same,outcome,[3],inactive
same,outcome,[4],inactive
same,outcome,[1],inactive
COP(=S)(OC)Oc1ccc(S(N)(=O)=O)cc1,outcome,[2],inactive
same,outcome,[3],inactive
same,outcome,[4],inactive
same,outcome,[1],inactive
CCC1C(C)=NN=C(c2ccc(OC)c(OC)c2)c2cc(OC)c(OC)cc21 (stereo unspecified),outcome,[3],inactive
Nc1ccccc1Cl,outcome,[2],inactive
CC(C)=CC1C(C(=O)OC(C#N)c2cccc(Oc3ccccc3)c2)C1(C)C (stereo unspecified),outcome,[5],inactive
O=C(O)CCCCCCNC1c2ccccc2CCc2ccccc21,outcome,[1],inactive
same,outcome,[6],inactive
same,AC50,THRA (gene 7067),23.8 µM (active)
same,outcome,THRB (gene 7068) [7],inactive
same,outcome,[8],inactive
same,AC50,THRB (gene 7068) [9],13.2 µM (active)
same,outcome,[10],inactive
same,outcome,[11],inactive
CCCCCCCCCCn1cc[n+](C)c1,AC50,[3],15.5 µM (active)
same,outcome,[3],inactive
same,AC50,[1],45.6 µM (active) and 21.5 µM (active) and 46 µM (active)
same,outcome,[1],inactive
same,AC50,[12],7.88 µM (active)
NC(=O)CN1CC(O)CC1=O (stereo unspecified),outcome,[4],inactive
same,outcome,[1],inactive
Cc1cc(OC(=O)N(C)C)nn1C(=O)N(C)C,outcome,[2],inactive
same,outcome,[3],inactive
same,outcome,[4],inactive
same,outcome,[1],inactive
CCCCCCCCCC(=O)O[C@H]1CC[C@H]2[C@@H]3CCC4=CC(=O)CC[C@]4(C)[C@H]3CC[C@]12C,outcome,[3],inactive
same,outcome,[1],inactive
